The results in this text go back to PubChem BioAssay (EPA / NIEHS).

What is called AC50 is the midpoint of the concentration-response curve, whichever way the signal moves.

Records with an inconclusive call do not appear. The source made the active and inactive calls. Rule for the calls: active = hit-call score of the fitted dose curve at least 0.9, where 1 is the maximum; inconclusive = response in the unintended direction; inactive = score below 0.9.

Chain of human Beta-secretase (BACE), BACE1 (gene 23621) (P56817 whole entry, looked up): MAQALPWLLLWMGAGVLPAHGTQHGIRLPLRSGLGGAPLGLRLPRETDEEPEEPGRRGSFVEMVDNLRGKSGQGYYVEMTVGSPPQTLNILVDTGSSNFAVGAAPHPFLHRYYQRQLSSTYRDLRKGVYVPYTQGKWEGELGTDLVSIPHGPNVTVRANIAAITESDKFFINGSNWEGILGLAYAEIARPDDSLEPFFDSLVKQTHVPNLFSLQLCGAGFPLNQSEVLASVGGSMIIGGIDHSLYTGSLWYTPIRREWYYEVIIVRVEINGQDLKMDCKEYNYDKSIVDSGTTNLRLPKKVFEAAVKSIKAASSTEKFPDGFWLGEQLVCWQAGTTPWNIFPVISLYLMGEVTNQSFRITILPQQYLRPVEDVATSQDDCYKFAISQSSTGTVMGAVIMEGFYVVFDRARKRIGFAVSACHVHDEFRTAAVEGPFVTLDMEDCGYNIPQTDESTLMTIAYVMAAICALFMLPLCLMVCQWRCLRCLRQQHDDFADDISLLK

This assay concerns the target human Beta-secretase (BACE), BACE1 (gene 23621) (UniProt P56817). The experiment in a line: NVS_ENZ_hBACE: NovaScreen (NVS) Enzymatic Assay for human Beta-secretase (BACE) (AID 2283140).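 Note: hits are inhibitors that reduce fluorescent substrate signal versus DMSO.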 The protocol:
NVS_ENZ_hBACE is a biochemical, single-readout assay that uses extracted gene-proteins from SF9 in a cell-free assay. Measurements were taken 1 hour after chemical dosing in a 96-well plate.NVS_ENZ_hBACE is one of one assay component(s) measured or calculated from the NVS_ENZ_hBACE assay. It is designed to make measurements of enzyme activity, a form of enzyme reporter, as detected with fluorescence intensity signals by Fluorescence technology.Data from the assay component NVS_ENZ_hBACE was analyzed into 1 assay endpoint. This assay endpoint, NVS_ENZ_hBACE, was analyzed in the positive analysis fitting direction relative to DMSO as the negative control and baseline of activity. Using a type of enzyme reporter, loss-of-signal activity can be used to understand changes in the enzymatic activity as they relate to the gene BACE1. Furthermore, this assay endpoint can be referred to as a primary readout, because […]. To generalize the intended target to other relatable targets, this assay endpoint is annotated to the protease intended target family, where the subfamily is aspartate protease.
Binding assays used specific radioligands (tritiated, iodinated) with non-radioactive competitive displacement ligands in agonist or antagonist protocols (as indicated) and various reference compounds and inhibitors to titrate specific binding to receptors and transporters. Most enzyme assays (CYPs, kinases, phosphatases, proteases, HDACs) used recombinant protein and specific substrates (fluorescence mostly, some colorimetric and radioactive) and inhibitors, followed by a biochemical separation of substrate and product. All assays for the biochemical HTS were initially run in duplicate at a single concentration (10 uM for CYP450 assays and 25 uM for all others). […] Each assay was run with positive and negative controls, and concurrent controls on every plate. The follow-up (secondary) screen tested active chemical-pairs in concentration series, as well as a few additional assays not tested in the primary screen, some selected negative inactives, and several cases re-run in the concentration series for confirmatory purposes.
In the case of `O=C(O)C(F)(F)C(F)(F)C(F)(F)C(F)(F)C(F)(F)C(F)(F)C(F)(F)C(F)(F)F`, the AC50 is 10.7 µM (active).

Regarding `CCCCCCCCCc1ccc(O)cc1`, the call was inactive.

As to `Oc1ccc(C(c2ccc(O)cc2)(C(F)(F)F)C(F)(F)F)cc1`, the result was inactive.

Turning to `Cc1cccc(C)c1N`, the outcome was inactive.

As to `O=C(O)C(F)(F)C(F)(F)C(F)(F)C(F)(F)C(F)(F)C(F)(F)C(F)(F)C(F)(F)C(F)(F)F`, the half-maximal activity concentration (AC50) is 3.53 µM (active).

Regarding `CC(C)(c1ccccc1)c1ccc(O)cc1`, the AC50 is 20.3 µM (active).

In the case of `Cc1ccc(O)c(C)c1`, the compound was classed as inactive.

As for `CCCCCCOC(=O)c1ccccc1C(=O)OCCCCCC`, the compound was called inactive.

Consider `ClC(Cl)=C(c1ccc(Cl)cc1)c1ccc(Cl)cc1`, for which the compound was called inactive.

In the case of `O=S(=O)(O)C(F)(F)C(F)(F)C(F)(F)C(F)(F)C(F)(F)C(F)(F)F`, the AC50 was 1.85 µM (active).

As to `Oc1c(Cl)c(Cl)c(Cl)c(Cl)c1Cl`, the result was inactive.

Regarding `O=C(NC(=O)c1cc(F)c(F)cc1Cl)Nc1cc(F)ccc1N1CCC(C(=O)O)CC1`, the half-maximal activity concentration (AC50) is 7.81 µM (active).

Consider `CCC(C)(c1ccc(O)cc1)c1ccc(O)cc1`, for which the AC50 is 11.2 µM (active).
